Records with an inconclusive call do not appear. Activity calls are given as the source filed them. Rule for the calls, unless noted: active = hit-call score of the fitted dose curve at least 0.9, where 1 is the maximum; inactive = score below 0.9.
Assays:
[1] = CEETOX_H295R_PROG: CeeTox H295R High-throughput Steroidogenesis Assay for Progesterone (PROG) (AID 2283442); conditions: actives raise or lower the signal;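 for AC50: human H295R adrenal cells primed with 10 µM forskolin before dosing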
Procedure, shortened: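 H295R human adrenal cells were prestimulated with 10 uM forskolin for 48 h, then exposed to test chemical (0.1% DMSO final) for 48 h. Medium progesterone was MTBE-extracted and quantified by HPLC-MS/MS, with bidirectional fitting against DMSO.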

[2] = CCTE_Simmons_CellTiterGLO_HEK293T: Viability Assessment in CCTE's Assays for Thyroperoxidase (TPO) Inhibition, Simmons Lab (AID 2283665; active = hit-call score of the fitted dose curve at least 0.9, where 1 is the maximum;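 for AC50: cells exposed to compound for 24 h before readout; actives reduce ATP signal below DMSO vehicle meaning cytotoxicity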)
Procedure, shortened: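 HEK293T, 10 000 cells/well, DMEM + 1% FBS; 8-pt titration 5 nM–87.5 uM [final], 0.5% DMSO; 24 hr, 37C, 5% CO2; CellTiter-Glo luminescence; n=3 biological replicates.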

[3] = biological target: chimpanzee Androgen Receptor (AR), AR (gene 747460) (UniProt O97775); assay: NVS_NR_cAR: NovaScreen (NVS) Nuclear Receptor Binding Assay for chimpanzee Androgen Receptor (AR) (AID 2283346; active = hit-call score of the fitted dose curve at least 0.9, where 1 is the maximum;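 note: radioligand displacement from AR measured by scintillation counting in a cell-free assay; a loss of bound radioligand signal versus DMSO counts as binding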)
Procedure, shortened: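 Radioligand binding to chimpanzee AR expressed in Sf9/Sf21 cells, cell-free, measured 72 h after dosing by lysate-based scintillation counting. Loss of signal vs DMSO; initial duplicate screen at 25 uM, actives retested in concentration series.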

[4] = CPHEA_Stoker_NIS_Cytotoxicity: Cytotoxicity Assessment for CPHEA's Radioactive Iodide Uptake (RAIU) Assay for Sodium/Iodide Symporter (NIS) Inhibition, Stoker and Laws Labs (AID 2283897; active = hit-call score of the fitted dose curve at least 0.9, where 1 is the maximum)
Procedure, shortened: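 CellTiter-Glo ATP luminescence gauged viability in HEK293T cells expressing human NIS after 2 h chemical exposure. Concentrations ran 0.001–100 uM in 0.5% DMSO; DMSO served as baseline for the loss-of-signal fit.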

[5] = biological target: human Ephrin type-A Receptor 1 (EphA1), EPHA1 (gene 2041) (UniProt P21709); assay: NVS_ENZ_hEphA1: NovaScreen (NVS) Enzymatic Assay for human Ephrin type-A Receptor 1 (EphA1) (AID 2283158; active = hit-call score of the fitted dose curve at least 0.9, where 1 is the maximum;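 note: activity is signal loss versus DMSO meaning EphA1 kinase inhibition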)
Procedure, shortened: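 Cell-free enzymatic assay with recombinant EphA1 and fluorescent substrate; product separated by electrophoretic mobility shift, fluorescence intensity read 1 hour after dosing. Loss of signal versus DMSO baseline; primary duplicate screen at 25 uM, actives followed to 50 uM top concentration.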

[6] = CCTE_Shafer_MEA_acute_spike_number: CCTE's Neural Acute Assay for Total Number of Spikes, Shafer Lab (AID 2284008);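 for AC50: curve fitted for decrease in spike count so AC50 reflects inhibitors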
Procedure, shortened: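 Primary rat cortical neurons on 16-electrode MEA wells; on DIV 13 or 15, 40-min baseline then 40-min recording with compound (0.03-40 uM) at 37 C. Spikes detected at 8x rms noise; percent change versus baseline, DMSO as negative control.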

[7] = CCTE_Shafer_MEA_acute_firing_rate_mean: CCTE's Neural Acute Assay for Mean Firing Rate, Shafer Lab (AID 2284009);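 note: analyzed for loss of signal so actives lower firing rate relative to DMSO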
Procedure, shortened: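 Rat primary cortical neurons on 48-well MEA plates, dosed at 0.03-40 uM on DIV 13 or 15; 40 min spontaneous activity recorded at 37 C before and after compound. Spike rate per electrode averaged per well, expressed as percent change from baseline.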

[8] = CCTE_Shafer_MEA_acute_burst_number: CCTE's Neural Acute Assay for Single-Electrode Bursts, Shafer Lab (AID 2284013)
Procedure, shortened: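 Primary rat cortical neurons on 16-electrode MEA wells, treated on DIV 13 or 15 with compound at 0.03-40 uM. Single-electrode burst count from 40-min recordings at 37 C before and after exposure; percent change from baseline per well, DMSO negative control.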

[9] = CCTE_Shafer_MEA_acute_burst_duration_mean: CCTE's Neural Acute Assay for Mean Burst Duration, Shafer Lab (AID 2284014);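 note: hits are decreases in mean burst duration relative to DMSO controls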
Procedure, shortened: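 Rat primary cortical neurons on 48-well MEA, treated at DIV 13 or 15 with 0.03-40 uM in at least 3 wells. Value is percent change in mean burst duration, comparing 40 min recordings at 37 C before and during exposure.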

[10] = CCTE_Shafer_MEA_acute_per_burst_spike_number_mean: CCTE's Neural Acute Assay for Average Number of Spikes Per Burst, Shafer Lab (AID 2284015);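 note: hits are decreases in mean spikes per burst versus baseline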
Procedure, shortened: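 Percent change in mean spikes per single-electrode burst is compared between a 40 min baseline and a 40 min recording with compound (0.03-40 uM). Cultures were rat cortical neurons on MEA plates at DIV 13 or 15, recorded at 37 C, with DMSO as the negative control.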

[11] = CCTE_Shafer_MEA_acute_interburst_interval_mean: CCTE's Neural Acute Assay for Mean Interburst Interval, Shafer Lab (AID 2284016);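 note: percent change of mean interburst interval versus each well's own pre-dose baseline; curves fitted for decrease in interburst interval relative to DMSO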
Procedure, shortened: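 Percent change in mean single-electrode interburst interval was calculated per well from 40 min recordings before and after compound (0.03-40 uM). Recordings were made at 37 C on rat cortical cultures at DIV 13 or 15, with spikes detected at 8x rms threshold.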

[12] = CCTE_Shafer_MEA_acute_burst_percentage_mean: CCTE's Neural Acute Assay for Percentage of Spikes in a Burst, Shafer Lab (AID 2284017);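 for AC50: curve fitted for loss of signal so potency reflects decreased burst percentage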
Procedure, shortened: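 Well-level mean burst percentage from a 40-min recording after compound (0.03-40 uM) expressed as percent change from a 40-min baseline at 37C. Cultures: primary rat cortical neurons on MEA, dosed on DIV 13 or 15; fitted downward relative to DMSO.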

[13] = CCTE_Shafer_MEA_acute_burst_percentage_std: CCTE's Neural Acute Assay for Standard Deviation of Burst Percentage, Shafer Lab (AID 2284018);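 note: fitted in the negative direction so actives lower burst percentage SD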
Procedure, shortened: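 Rat primary cortical neurons on 48-well MEAs, DIV 13 or 15, 37 C. 40-min baseline then 40-min recording with compound (0.03-40 uM); well-level SD of per-electrode burst spike percentage, expressed as percent change from baseline.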

[14] = CCTE_Shafer_MEA_acute_per_network_burst_spike_number_mean: CCTE's Neural Acute Assay for Average Number of Spikes in a Network Burst, Shafer Lab (AID 2284019);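 for AC50: curve fitted for loss of signal so actives reduce spikes per network burst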
Procedure, shortened: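 Rat primary cortical neurons on 48-well MEA at DIV 13 or 15, 37 C; compounds 0.03-40 uM, at least three wells each. 40-min baseline then 40-min exposure recording; percent change in mean spikes per network burst.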

[15] = CCTE_Shafer_MEA_acute_per_network_burst_spike_number_std: CCTE's Neural Acute Assay for Standard Deviation of Number of Spikes in a Network Burst, Shafer Lab (AID 2284020);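 note: fitted for decrease in spike-number SD versus DMSO so actives lower it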
Procedure, shortened: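 Rat primary cortical neurons on 48-well MEA (16 electrodes/well), treated DIV 13 or 15 at 0.03-40 uM, ≥3 wells per compound. 40 min recordings at 37 C before and after dosing; value is percent change in network-burst spike-number SD, negative direction vs DMSO.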

[16] = CCTE_Shafer_MEA_acute_per_network_burst_electrodes_number_mean: CCTE's Neural Acute Assay for Mean Number of Electrodes in a Network Burst, Shafer Lab (AID 2284021);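 note: curves fitted for decreases only so hits reduce electrodes per burst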
Procedure, shortened: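 Rat primary cortical neurons on 16-electrode MEA wells were recorded 40 min at baseline on DIV 13 or 15, then 40 min after compound (0.03-40 uM), at 37 C. Value is percent change per well, fitted in loss direction versus DMSO.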

[17] = CCTE_Shafer_MEA_acute_network_burst_percentage: CCTE's Neural Acute Assay for Percentage of Network Bursts, Shafer Lab (AID 2284022);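 note: curves fitted for loss so actives lower network burst percentage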
Procedure, shortened: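 Primary rat cortical neurons on 16-electrode MEA wells, treated on DIV 13 or 15 with compound (0.03-40 uM); 40-min baseline and 40-min post-exposure recordings at 37 C. Value is percent change in spikes within network bursts versus baseline, DMSO negative control.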

[18] = CCTE_Shafer_MEA_acute_cross_correlation_area: CCTE's Neural Acute Assay for Area of Cross Correlation, Shafer Lab (AID 2284024);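 note: area under pooled inter-electrode spike cross-correlation near zero lag as percent change from own baseline; curves fitted for loss of cross-correlation area so actives lower synchrony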
Procedure, shortened: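 Primary rat cortical neurons on 48-well MEA plates (16 electrodes/well) were recorded 40 min at baseline on DIV 13 or 15, then 40 min with compound (0.03-40 uM) at 37 C; cross-correlation area expressed as percent change from baseline.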

[19] = CCTE_Shafer_MEA_acute_synchrony_index: CCTE's Neural Acute Assay for Synchrony, Shafer Lab (AID 2284027);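 note: fitted for loss of signal so actives lower synchrony relative to DMSO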
Procedure, shortened: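 Readout is percent change in the unitless network synchrony index (0 low, 1 high) between a 40-min baseline and a 40-min recording in compound. Cultures were primary rat cortical neurons on MEAs, treated at 0.03-40 uM on DIV 13 or 15.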

[20] = CCTE_Shafer_MEA_acute_LDH: CCTE's Lactate Dehydrogenase Assay for Cytotoxicity in the Neural Acute Assay, Shafer Lab (AID 2284086; active = hit-call score of the fitted dose curve at least 0.9, where 1 is the maximum;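 note: active means LDH release rises above DMSO vehicle level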)
Procedure, shortened: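 Rat cortical neurons cultured on microelectrode arrays; baseline 40-min recording, compound added, second 40-min recording; medium then sampled for released LDH (colorimetric kit, 490 nm). DMSO = negative control.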

Sequence of chimpanzee Androgen Receptor (AR), AR (gene 747460) (O97775 whole entry, looked up): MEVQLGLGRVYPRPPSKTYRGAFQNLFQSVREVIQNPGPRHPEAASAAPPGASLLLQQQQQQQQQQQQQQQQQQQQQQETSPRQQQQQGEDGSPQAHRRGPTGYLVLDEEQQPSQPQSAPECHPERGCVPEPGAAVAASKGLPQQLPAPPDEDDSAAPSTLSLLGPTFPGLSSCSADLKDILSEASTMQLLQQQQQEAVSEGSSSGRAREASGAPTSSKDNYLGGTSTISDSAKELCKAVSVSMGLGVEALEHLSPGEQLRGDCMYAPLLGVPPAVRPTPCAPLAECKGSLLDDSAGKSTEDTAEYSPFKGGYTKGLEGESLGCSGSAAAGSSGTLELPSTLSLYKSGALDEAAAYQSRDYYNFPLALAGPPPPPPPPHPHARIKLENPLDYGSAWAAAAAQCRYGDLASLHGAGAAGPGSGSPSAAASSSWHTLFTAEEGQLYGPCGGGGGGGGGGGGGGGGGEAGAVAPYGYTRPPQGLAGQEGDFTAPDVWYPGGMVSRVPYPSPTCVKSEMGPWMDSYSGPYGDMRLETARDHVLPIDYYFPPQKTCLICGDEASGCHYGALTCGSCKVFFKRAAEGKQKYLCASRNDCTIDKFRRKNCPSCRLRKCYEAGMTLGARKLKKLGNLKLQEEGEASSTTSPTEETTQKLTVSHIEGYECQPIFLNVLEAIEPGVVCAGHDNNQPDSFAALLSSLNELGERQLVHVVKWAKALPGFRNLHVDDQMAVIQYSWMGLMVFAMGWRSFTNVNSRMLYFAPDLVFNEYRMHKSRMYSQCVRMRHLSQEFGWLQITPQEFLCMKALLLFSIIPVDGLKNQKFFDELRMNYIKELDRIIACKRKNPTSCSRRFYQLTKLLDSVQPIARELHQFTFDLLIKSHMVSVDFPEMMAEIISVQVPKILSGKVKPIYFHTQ
Sequence of human Ephrin type-A Receptor 1 (EphA1), EPHA1 (gene 2041) (P21709 whole entry, looked up): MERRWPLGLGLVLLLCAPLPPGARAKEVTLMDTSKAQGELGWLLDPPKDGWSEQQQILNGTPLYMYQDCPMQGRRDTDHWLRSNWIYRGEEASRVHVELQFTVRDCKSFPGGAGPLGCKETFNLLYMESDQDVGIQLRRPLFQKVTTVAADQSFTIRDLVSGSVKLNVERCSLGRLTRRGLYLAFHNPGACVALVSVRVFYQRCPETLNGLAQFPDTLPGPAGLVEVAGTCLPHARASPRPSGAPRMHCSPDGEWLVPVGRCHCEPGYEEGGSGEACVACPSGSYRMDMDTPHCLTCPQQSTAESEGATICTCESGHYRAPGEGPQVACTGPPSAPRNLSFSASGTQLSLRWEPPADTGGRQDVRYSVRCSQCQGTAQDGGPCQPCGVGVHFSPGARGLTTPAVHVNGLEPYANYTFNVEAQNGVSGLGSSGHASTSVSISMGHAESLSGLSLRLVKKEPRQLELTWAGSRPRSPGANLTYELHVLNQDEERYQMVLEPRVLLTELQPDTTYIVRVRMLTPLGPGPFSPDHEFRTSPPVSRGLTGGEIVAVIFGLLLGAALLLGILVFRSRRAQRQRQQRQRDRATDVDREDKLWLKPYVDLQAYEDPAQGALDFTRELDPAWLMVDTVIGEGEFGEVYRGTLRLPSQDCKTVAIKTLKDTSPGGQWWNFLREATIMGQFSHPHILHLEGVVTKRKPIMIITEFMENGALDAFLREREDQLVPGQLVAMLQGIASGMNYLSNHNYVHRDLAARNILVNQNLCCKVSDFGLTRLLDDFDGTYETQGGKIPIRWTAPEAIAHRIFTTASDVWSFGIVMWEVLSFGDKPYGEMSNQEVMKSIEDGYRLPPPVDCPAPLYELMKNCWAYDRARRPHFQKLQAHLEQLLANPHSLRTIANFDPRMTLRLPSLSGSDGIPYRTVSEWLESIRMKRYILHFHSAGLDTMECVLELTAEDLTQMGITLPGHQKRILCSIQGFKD

## CCCCOC(=O)COc1ccc(Cl)cc1Cl
[1]
  outcome: inactive

## Sc1nc2ccccc2s1
[2]
  outcome: inactive

## CCCCC(CC)COC(=O)CS (stereo not given)
[2]
  outcome: inactive

## CCCCCC1CCCC(=O)O1 (stereo not given)
[3]
  outcome: inactive

## COC(=O)[C@]1(C)CCC[C@@]2(C)[C@H]1CC=C1C=C(C(C)C)CC[C@@H]12
[4]
  outcome: inactive

## COC(=O)/C=C\C(=O)OC
[3]
  outcome: inactive

## CCCOCCC
[5]
  outcome: inactive

## CN(C)c1ccc(C(c2ccccc2)c2ccc(N(C)C)cc2)cc1
[2]
  AC50: 25.3 µM (active)

## Cc1cccnc1
[4]
  outcome: inactive

## Clc1ccccn1
[5]
  AC50: 9.99 µM (active)

## Cc1cc(C)c(S(=O)(=O)O)cc1N=Nc1cc(S(=O)(=O)O)c2ccccc2c1O
[2]
  AC50: 13.1 µM (active)

## CCO[Si](CCCN)(OCC)OCC
[1]
  outcome: inactive

## CC1(C)S[C@@H]2[C@H](NC(=O)[C@H](N)c3ccccc3)C(=O)N2[C@H]1C(=O)O
[6]
  outcome: inactive
[7]
  outcome: inactive
[8]
  outcome: inactive
[9]
  outcome: inactive
[10]
  outcome: inactive
[11]
  AC50: 1.61 µM (active)
[12]
  AC50: 0.0814 µM (active)
[13]
  outcome: inactive
[14]
  outcome: inactive
[15]
  outcome: inactive
[16]
  outcome: inactive
[17]
  AC50: 3.57 µM (active)
[18]
  outcome: inactive
[19]
  AC50: 0.0846 µM (active)
[20]
  outcome: inactive

## CN(C)CCC(c1ccc(Cl)cc1)c1ccccn1 (stereo not given)
[6]
  outcome: inactive
[7]
  outcome: inactive
[8]
  outcome: inactive
[9]
  outcome: inactive
[10]
  AC50: 24.3 µM (active)
[11]
  AC50: 23.9 µM (active)
[12]
  AC50: 23.8 µM (active)
[13]
  AC50: 27.1 µM (active)
[14]
  AC50: 3.62 µM (active)
[15]
  AC50: 19.5 µM (active)
[16]
  AC50: 3.59 µM (active)
[17]
  AC50: 22.8 µM (active)
[18]
  outcome: inactive
[19]
  AC50: 27.7 µM (active)
[20]
  outcome: inactive

## N#CCN(CC#N)CCN(CC#N)CC#N
[5]
  outcome: inactive

## c1ccc(CNc2ncnc3nc[nH]c23)cc1
[1]
  AC50: 21.9 µM (active)

## Cc1cc(-n2nc3ccc(Cl)cc3n2)c(O)c(C(C)(C)C)c1
[3]
  AC50: 0.741 µM (active)

## CN(C)Cc1cc(C(C)(C)C)c(O)c(C(C)(C)C)c1
[6]
  AC50: 2.98 µM (active)
[7]
  AC50: 2.98 µM (active)
[8]
  outcome: inactive
[9]
  outcome: inactive
[10]
  outcome: inactive
[11]
  outcome: inactive
[12]
  AC50: 24.1 µM (active)
[13]
  AC50: 15 µM (active)
[14]
  AC50: 0.0516 µM (active)
[15]
  AC50: 0.0258 µM (active)
[16]
  outcome: inactive
[17]
  outcome: inactive
[18]
  outcome: inactive
[19]
  AC50: 22.8 µM (active)
[20]
  outcome: inactive

## NC(N)=Nc1nc(CSCCC(N)=NS(N)(=O)=O)cs1
[6]
  outcome: inactive
[7]
  outcome: inactive
[8]
  outcome: inactive
[9]
  outcome: inactive
[10]
  outcome: inactive
[11]
  outcome: inactive
[12]
  outcome: inactive
[13]
  outcome: inactive
[14]
  outcome: inactive
[15]
  outcome: inactive
[16]
  outcome: inactive
[17]
  outcome: inactive
[18]
  outcome: inactive
[19]
  outcome: inactive
[20]
  outcome: inactive

## O=C(OCc1ccccc1)c1ccccc1
[4]
  outcome: inactive

## Cc1cc2nc3c(=O)[nH]c(=O)nc-3n(C[C@H](O)[C@H](O)[C@H](O)CO)c2cc1C
[4]
  outcome: inactive

## Cc1cc(O)cc(C)c1Cl
[1]
  outcome: inactive

## Cc1ccccc1S(N)(=O)=O
[5]
  outcome: inactive
[3]
  AC50: 1.88 µM (active)
